Sampled rows, rich in hits. Any-hit rate of the full collection: about 6.7%.
KB-3-1 tox: KB-3-1 parental cell cytotoxicity | 1.4% of 400,000 active | AID 1347075 | Potency, µM (top dose mostly 46.1 µM), hits mostly cytotoxic | KB-3-1 viability, CellTiter-Glo ATP luminescence, 72 h; further: on the % scale 0 is the no-effect control and ±100 the full control effect; nearly all actives have a fitted effect of over 60% in size
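Cells are dispensed, compounds pinned in, plates held at 37 °C for 72 h, then CellTiter-Glo is added and luminescence read after 10 minutes. Cell line: parental KB-3-1 in phenol-red-free DMEM, 10% FBS.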
SW480 rerep: DNA re-replication induction in SW480 cells; SW480 DNA re-replication, Hoechst DNA content imaging, 48 h; Potency, µM (highest dose often 46.1 µM), without a hit: at the highest dose re-replication activation, most hits filed as activators; 1.8% of 340,000 active; AID 624297; further: % of control where 0% means no effect; nearly all actives have a fitted effect of over 55% in size
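Per well, 250 cells were exposed to pinned compound for 48 hr. Nuclear DNA was visualised with Hoechst (40 min, 37 C) and total object intensity recorded by fluorescence scanning.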
KB-V1 cytotox: KB-V1 MDR subline cytotoxicity. KB-V1 MDR cells viability, CellTiter-Glo, 72 h. AID 1347076. 3.4% of 400,000 active. Potency, µM (top dose mostly 46.1 µM), usual class: cytotoxic; further: on the % scale 0 is the no-effect control and ±100 the full control effect; nearly all actives have a fitted effect of over 60% in size
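KB-V1, DMEM (no phenol red) + 10% FBS; cpd pin-transferred, titration series; 72 h, 37 degrees C; CellTiter-Glo, luminescence. Data normalized, curve-fit.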
PINK1 expr mod: PINK1 expression modulation; PINK1 immunofluorescence, high-content cytometry, 24 h; Potency, µM (titrated, usually from 76.6 µM), for the others: at the top dose activation (PINK1 increase), usual class: activators; 0.2% of 410,000 active; AID 624263; active means well fitted activation curve with a large enough effect; inconclusive means small, poorly fitted or top-dose-only effect; cell line not stated here; further: % of control where 0% means no effect; nearly all actives have a fitted effect of over 65% in size
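Measures PINK1 amount and localization on or inside mitochondria by immunofluorescence. Stable cells get compounds at 5 concentrations for 24 hours before fixation and staining; CCCP controls included.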
MCF10A rereplic: inducers of DNA re-replication in MCF 10A breast cells. Potency, µM (top dose mostly 46.1 µM), without a hit: top-dose activity, positive = re-replication, actives largely listed as activators. MCF 10A DNA re-replication, Hoechst nuclear intensity, 48 h. 2.9% of 350,000 active. AID 624296; further: % of control where 0% means no effect; nearly all actives have a fitted effect of over 50% in size
Active calls of the source: *; i = inactive; u = inconclusive; x = no result given; ! = not confirmed by another sample; [ ] = dose if it differs, or a comment. Unless noted, the call rests on the fitted dose curve; in most records, active means well fitted curve in the direction sought with a large enough effect; inconclusive means small, poorly fitted or top-dose-only effect, or another doubt; inactive means no such curve, though single readings can be large; an effect the other way counts as inactive or inconclusive. Potency means the concentration at half of the fitted maximal effect.

SMILES | KB-3-1 tox | SW480 rerep | KB-V1 cytotox | PINK1 expr mod | MCF10A rereplic
C=CCn1c(=O)[nH]c2cc(C(=O)N3CCN(c4ccc(C(C)=O)cc4)CC3)ccc2c1=O | i | 5% | i | 8%[38.3 µM] | 9%
Cc1ccc(C(=O)Nc2nc(-c3ccccn3)cs2)cc1S(=O)(=O)N1CCOCC1 | i | u | u | 3% | 21µM*
COc1ccccc1N1CCN(C(=O)c2ccc3ncsc3c2)CC1 | 5.2µM* | 16µM* | 12µM* | 6% | 21µM*
COc1cc(C(=O)O)cc(NC(=O)c2cccs2)c1OC | i | 0% | u | -2% | 8%
Cc1ccccc1C(=O)N/N=C/c1ccccn1 | u | u | 21µM* | 1% | 9%
CNc1cnc(-c2ccccc2OC)cn1 | i | x | i | 1% | x
CCOc1ccccc1CNC(=O)c1cnn(-c2ccc(C)cc2)c1-n1cccc1 | x | x | x | 2% | x
Fc1ccc(N2CCN(c3nc(-c4ccco4)cc(C(F)(F)F)n3)CC2)cc1 | i | -9% | i | 3% | u
COc1ccc(C(=O)C[n+]2ccc(N(C)C)cc2)cc1 | 5.2µM* | u | i | 1% | u
Cc1oncc1-c1csc(-c2ccccc2Cl)n1 | u | i[1.84 µM] | 13µM* | -1% | -4%
O=C(Nc1c(Cl)cc([N+](=O)[O-])cc1Cl)c1cc(Cl)ccc1O | 0.73µM* | x | u | u | x
CN1C(=O)c2ccc(C(=O)Nc3ccccc3O)cc2C1=O | i | -12% | i | 0% | 6%
CN(C)/C=N/C1=C(C#N)C(c2cccs2)c2ccc3ccccc3c2O1 (stereo not drawn) | 2.6µM* | 5.2µM* | 5.8µM* | 1% | u
CCOc1ccc(CCNC(=O)CN2CCN(Cc3ccc(Cl)cc3)C2=O)cc1OCC | i | x | i | 0% | x
Cn1nccc1NC(=O)CSCC(=O)O | i | -54% | i | -1% | 8.2µM*
CSCC(=O)NC1CCCc2c1cnn2-c1ccc(C)c(C)c1 (stereo not drawn) | i | -5% | i | 1% | -4%
CCCCCCCCN1C(=O)[C@H](CC(=O)NCc2cccs2)C[C@@]2(C(=O)OC)CCCCC=C12 | u | x | 21µM* | 17% | x
Cc1ccc(C2(C)CC(C)(C)N(C(=O)CSc3nnc(C)s3)c3ccccc32)cc1 (stereo not drawn) | u | 1% | u | 10% | u
CCN(CC)c1ccc(NC(=O)COc2ccccc2C#N)cc1S(=O)(=O)Nc1ccc(OC)cc1 | i | u | 3.7µM* | 1% | u
CC1=NN(C(=O)c2ccc(Cn3nc(C)c([N+](=O)[O-])c3C)cc2)C(O)(C(F)(F)F)C1 (stereo not drawn) | i | 16% | 9.2µM* | 4%[38.3 µM] | u
Cc1ccc2cc3c(NC(=O)c4ccco4)nn(C)c3nc2c1 | u | u | u | 13% | 18µM*
COc1ccc(S(=O)(=O)Nc2cc3c(C(C)=O)c(C)oc3c3ccccc23)cc1 | 2.1µM* | 5.2µM* | 2.1µM* | 2% | u
CCOC(=O)c1ccccc1OCc1cc(C2Nc3ccccc3C(=O)N2c2cccc3ccccc23)ccc1OC (stereo not drawn) | u | x | i | 0% | x
Cc1ccc(NC(=O)c2cc3cc(OC(F)(F)F)ccc3[nH]2)cc1 | i | -27% | i | 2% | 0%
CC1CCc2nc3ccccc3c(C(=O)OCC(=O)N3CCc4ccccc43)c2C1 (stereo not drawn) | u | -2% | 2.1µM* | 10% | 3%
SMILES | KB-3-1 tox | SW480 rerep | KB-V1 cytotox | PINK1 expr mod | MCF10A rereplic
CCOC(=O)C1(CCc2ccccc2)CCN(C(=O)c2occc2C)CC1 | i | 1.6µM* | u | 0% | -12%
O=C1c2ccccc2C(=O)N1CCc1c[nH]c2ccccc12 | i | -81% | u | 1% | 24%
CC(=O)Nc1cccc(C(=O)/C=C/c2ccc(F)cc2)c1 | i | u | u | 2% | 9.2µM*
COc1cccc(/C=N\NC(=O)c2ccc(Cn3cc(Br)c([N+](=O)[O-])n3)o2)c1O | u | 0.73µM* | u | 2% | u
CCc1nn(CCCC(=O)NC2CCCCC2C)c(=O)c2cc3occc3n12 (stereo not drawn) | u | x | u | 3% | x
CC(C)OC(=O)c1cccc(NC(=O)c2ccccc2)c1 | i | 6% | 12µM* | 1% | u
Nc1ncnc2oc(-c3ccco3)c(-c3ccco3)c12 | i | -3% | 21µM* | -1%[38.3 µM] | 6%
Cc1sc(NC(=O)c2ccco2)c(C(c2ccc(F)cc2)N2CCN(C)CC2)c1C (stereo not drawn) | i | 4% | i | 0% | u
Oc1[nH]c2ccccc2c1N=Nc1ccccn1 | i | -5% | i | 8% | -3%
COc1ccccc1C1CN(CC(=O)N[C@H]2CCCCNC2=O)Cc2ccccc2O1 (stereo partly drawn) | x | x | x | 0% | x
O=C(c1cccc([N+](=O)[O-])c1)N1CCN(c2ccc(Nc3ccccc3)nn2)CC1 | x | x | x | 1% | x
CCOC(=O)c1ccc(NC(=O)Nc2ccc3c4c(cccc24)C(=O)N3CC)cc1 | i | 7% | i | u | 23µM*
CCOC(=O)C1CCN(c2c(C(=O)c3ccc(OC)cc3)cnc3ccccc23)CC1 | i | x | u | 3% | x
C1CCN(Cc2nnnn2C2CCCC2)CC1 | i | -4% | i | 5%[38.3 µM] | -10%
Cc1cccc(N(Cc2ccccc2)C(=O)C2CCN(C(=O)c3ccccc3C)CC2)c1 | i | 5% | i | 0% | 12%
CCC1=C/C(=C/c2sc3ccccc3[n+]2CC)CC(C)(C)C1 | u | u | u | 13% | u
O=Nc1c(O)[nH]c2c(F)cccc12 | i | -72% | i | 3% | 15%
O=C(NCc1cccnc1)C(=O)NCC(c1ccco1)N1CCN(c2ccccc2)CC1 (stereo not drawn) | i | u | 9.2µM* | 1% | 4%
CN(Cc1ccccc1)C1CCNCC1 | i | 17% | i | -1% | u
CC(C)CNC(=O)c1cccc(NC(=O)Cc2ccc(Br)cc2)c1 | u | 1.5µM* | 3.3µM* | 12% | 2%
Oc1cc(-c2nc3ccccc3s2)cc2c1OCCN(Cc1cccn1-c1ccccn1)C2 | x | x | x | 0% | x
CCc1nc2sc(C(C)=O)c(N)c2c2c1CCCC2 | i | 15µM* | u | -1% | 2.9µM*

Compound activity: PubChem BioAssay, National Center for Advancing Translational Sciences (NCATS)
